Assay results taken from PubChem BioAssay (Tox21).
Several values for one entry are separate records, joined by “and”; a condition that tells them apart may be missing. Equal values may be shown once. Results filed as inconclusive are left out. The source holds several records for some structures; these can differ, active in one and inactive in another. Activity calls are given as the source filed them. Unless noted, calls follow the shape of the dose curve; as a rule, active = well fitted curve in the direction sought with a large enough effect in the repeat runs; inconclusive = weak or mixed curves; inactive = no such curve, though single readings can be large; an effect the other way counts as inactive or inconclusive.

Legend:
[1] = A CellTox Green Cytotoxicity Assay to monitor cytotoxicity in HepG2 cells - 8 hour (AID 1224890); also: nearly all actives have a fitted effect of over 45% in size
Procedure, shortened: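 Cells and non-lytic dye reagent are dispensed together (600 HepG2 cells/well) and incubated 5 h before DMSO compound transfer. Kinetic fluorescence is then recorded in the same wells during 40 h at 37 C.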

[2] = qHTS assay to identify small molecule antagonists of the estrogen receptor alpha (ER-alpha) signaling pathway using the BG1 cell line in the presence of 0.1 nM 17-beta-estradiol - cell viability counter screen (AID 1259241); also: nearly all actives have a fitted effect of over 40% in size
Procedure, shortened: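 VM7Luc4E2 cells (endogenous full-length ER-alpha, 4xERE-luciferase), cultured 5 days in charcoal-stripped serum, exposed to compounds with 0.1 nM 17beta-estradiol (final) for 22 hr at 37C. Viability read in same wells as live-cell protease fluorescence after 30 min.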

[3] = qHTS assay to identify small molecule antagonists of the androgen receptor (AR) signaling pathway using the MDA cell line in the presence of 0.5 nM R1881 - cell viability counter screen (AID 1259242); also: nearly all actives have a fitted effect of over 45% in size
Procedure, shortened: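 Steps: plate MDA-kb2 cells, rest 5 hr at 37C without CO2; pin in compounds in DMSO; add R1881 to 0.5 nM final; incubate 16 hr; add CellTiter-Fluor, 30 min; read fluorescence.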

[4] = biological target: Estrogen receptor (Homo sapiens) (UniProt P03372); experiment: qHTS assay to identify small molecule antagonists of the estrogen receptor alpha (ER-alpha) signaling pathway using the BG1 cell line in the presence of 0.1 nM 17-beta-estradiol (AID 1259244); also: nearly all actives have a fitted effect of over 50% in size
Estrogen receptor (Homo sapiens), sequence (P03372 whole entry, looked up): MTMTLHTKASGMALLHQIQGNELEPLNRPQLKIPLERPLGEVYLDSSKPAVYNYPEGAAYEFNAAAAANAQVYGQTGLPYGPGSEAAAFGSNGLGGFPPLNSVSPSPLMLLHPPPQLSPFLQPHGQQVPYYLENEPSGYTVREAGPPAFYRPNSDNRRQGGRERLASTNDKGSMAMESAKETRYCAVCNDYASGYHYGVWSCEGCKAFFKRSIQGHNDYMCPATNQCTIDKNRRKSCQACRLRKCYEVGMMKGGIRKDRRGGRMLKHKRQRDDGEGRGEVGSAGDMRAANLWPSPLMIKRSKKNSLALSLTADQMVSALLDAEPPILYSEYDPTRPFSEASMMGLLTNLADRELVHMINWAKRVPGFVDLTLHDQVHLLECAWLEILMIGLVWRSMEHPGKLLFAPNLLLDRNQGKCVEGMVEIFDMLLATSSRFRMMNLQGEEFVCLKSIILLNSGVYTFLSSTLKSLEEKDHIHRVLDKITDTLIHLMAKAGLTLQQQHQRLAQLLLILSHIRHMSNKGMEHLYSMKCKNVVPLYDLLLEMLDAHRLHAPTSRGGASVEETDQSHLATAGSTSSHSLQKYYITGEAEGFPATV
Procedure, shortened: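 Antagonist mode: compounds in DMSO are pinned onto VM7Luc4E2 reporter cells, 0.1 nM final 17beta-estradiol is added, and after 22 h at 37C luciferase luminescence is measured with ONE-Glo.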

[5] = qHTS assay to identify small molecule HDAC inhibitors (AID 1259364); also: potency is read from the fitted curve at half-maximal effect;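 also: wild-type HCT-116 cells with endogenous class I/II HDAC activity; nearly all actives have a fitted effect of over 45% in size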
Procedure, shortened: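 Cells (HCT-116, wild type) are seeded at 1,500 per well, incubated overnight, treated with compound in DMSO for 2 hr, then developed with HDAC-Glo I/II reagent for 30 min at room temperature.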

[6] = qHTS assay to identify small molecule HDAC inhibitors - cell viability counter screen (AID 1259365); also: series mostly up to about 92 µM; nearly all actives have a fitted effect of over 50% in size
Procedure, shortened: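 Wild-type HCT-116 cells, 1,500/well, cultured overnight, then compound-treated 2 h at 37 C. Viability measured as ATP luminescence with CellTiter-Glo after 30 min at room temperature.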

[7] = qHTS assay to identify small molecule agonists of the sonic hedgehog signaling (Shh) pathway - cell viability counter screen (AID 1259366); also: nearly all actives have a fitted effect of over 50% in size
Procedure, shortened: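 NIH/3T3-derived Gli1-Luc reporter cells, 2,000 per well, received compound after 4 h and were treated about 23 h at 37C. Viability measured in the same wells by CellTiter-Fluor fluorescence after 1 h.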

[8] = qHTS assay to identify small molecule antagonists of the sonic hedgehog signaling (Shh) pathway - cell viability counter screen (AID 1259367); also: nearly all actives have a fitted effect of over 55% in size; also: potency is read from the fitted curve at half-maximal effect
Procedure, shortened: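 Cytotoxicity was assessed in parallel with Shh reporter activity by measuring live-cell protease fluorescence (CellTiter-Fluor) in NIH/3T3 cells stably carrying Gli1-Luc, treated with compound under conditioned medium stimulation for 23 hr plus 1 hr reagent incubation.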

[9] = qHTS assay to identify small molecule agonists of the sonic hedgehog signaling (Shh) pathway (AID 1259368; calls by dose curve;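 also: NIH/3T3-derived 3T3Gli1-Luc cells carrying a stable Gli1-driven firefly luciferase reporter; series mostly up to about 92 µM; nearly all actives have a fitted effect of over 15% in size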)
Procedure, shortened: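 Cells of a mouse NIH/3T3 clone stably expressing luciferase under the Gli1 transcriptional response element are exposed to test chemicals for 24 hr at 37 C. Pathway activation is detected as a rise in luminescence.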

[10] = qHTS assay to identify small molecule antagonists of the sonic hedgehog signaling (Shh) pathway (AID 1259369; calls by dose curve; also: nearly all actives have a fitted effect of over 45% in size; also: potency is read from the fitted curve at half-maximal effect)
Procedure, shortened: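 Cells are plated and held 4hr at 37 C, compounds (DMSO) are pinned in, conditioned medium is added to stimulate the pathway, and after 24hr luciferase reagent is added for 30min before luminescence is read.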

[11] = biological target: Estrogen receptor beta (Homo sapiens) (UniProt Q92731); experiment: qHTS assay to identify small molecule agonists of the estrogen receptor beta (ER-beta) signaling pathway (AID 1259377; active = well fitted activation curve with a large enough effect in the signal ratio in the repeat runs, not every such curve was filed as active; the % refers to the signal ratio)
Estrogen receptor beta (Homo sapiens), sequence (Q92731 whole entry, looked up): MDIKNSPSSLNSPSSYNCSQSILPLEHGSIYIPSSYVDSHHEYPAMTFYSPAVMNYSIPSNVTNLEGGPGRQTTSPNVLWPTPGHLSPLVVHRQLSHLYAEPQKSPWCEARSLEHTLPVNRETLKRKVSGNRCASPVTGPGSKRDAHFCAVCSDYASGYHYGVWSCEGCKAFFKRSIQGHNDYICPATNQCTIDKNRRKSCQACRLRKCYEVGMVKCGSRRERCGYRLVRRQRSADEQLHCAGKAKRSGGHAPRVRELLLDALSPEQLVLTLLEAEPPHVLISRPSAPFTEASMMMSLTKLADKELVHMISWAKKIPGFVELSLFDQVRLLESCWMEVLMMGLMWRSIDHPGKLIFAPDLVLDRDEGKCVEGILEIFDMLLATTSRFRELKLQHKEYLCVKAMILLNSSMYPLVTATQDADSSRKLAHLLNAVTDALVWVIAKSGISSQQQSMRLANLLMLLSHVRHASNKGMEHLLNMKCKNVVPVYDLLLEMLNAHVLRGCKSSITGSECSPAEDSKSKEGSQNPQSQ
Procedure, shortened: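 ER-beta-UAS-bla HEK293T cells in medium with 2% charcoal-stripped FBS were exposed to compounds for 16 h at 37C. Beta-lactamase reporter activity was read as fluorescence after 2 h with LiveBLAzer B/G FRET substrate at room temperature.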

[12] = biological target: Estrogen receptor beta (Homo sapiens) (UniProt Q92731); experiment: qHTS assay to identify small molecule antagonists of the estrogen receptor beta (ER-beta) signaling pathway (AID 1259378; active = well fitted inhibition curve with a large enough effect in the signal ratio in the repeat runs, not every such curve was filed as active; the % refers to the signal ratio)
Procedure, shortened: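 ER-beta-UAS-bla HEK293T (GripTite) cells in 2% charcoal-stripped FBS medium were preincubated 6 hr at 37C, dosed with compound, then stimulated with 1 nM E2 (final) for 16 hr; beta-lactamase reporter read by B/G FRET fluorescence after 2 hr substrate loading.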

[13] = qHTS assay to identify small molecule agonists of the androgen receptor (AR) signaling pathway in the presence of an antagonist - cell viability counter screen (AID 1259379);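 also: MDA-kb2 human breast cancer cells carrying an MMTV luciferase reporter; series mostly up to about 92 µM; nearly all actives have a fitted effect of over 25% in size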
Procedure, shortened: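 Cytotoxicity is assessed by CellTiter-Fluor in MDA-kb2 cells carrying an MMTV-driven luciferase reporter. Cells receive 3.0uM nilutamide plus compounds at 15 concentrations and incubate 16 hr at 37C without CO2 before fluorescence reading.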

[14] = qHTS assay to identify small molecule agonists of the estrogen receptor beta (ER-beta) signaling pathway - cell viability counter screen (AID 1259380); also: nearly all actives have a fitted effect of over 30% in size; also: potency is read from the fitted curve at half-maximal effect
Procedure, shortened: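 Cytotoxicity is measured in parallel with the reporter screen: after 16 hr compound exposure at 37C and a 2 hr LiveBLAzer step, CellTiter-Glo is added to the same ER-beta-UAS-bla HEK293T wells and luminescence read after 30 min.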

[15] = qHTS assay to identify small molecule antagonists of the estrogen receptor beta (ER-beta) signaling pathway - cell viability counter screen (AID 1259382); also: nearly all actives have a fitted effect of over 55% in size; also: potency is read from the fitted curve at half-maximal effect
Procedure, shortened: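 Cytotoxicity counter screen multiplexed with the beta-lactamase antagonist assay: GripTite HEK293T ER-beta-bla cells were treated 16 hr with test chemicals in the presence of 1nM 17-beta-estradiol, and viability was measured by CellTiter-Glo.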

[16] = biological target: Estrogen receptor (Homo sapiens) (UniProt P03372); experiment: qHTS assay to identify small molecule agonists of the estrogen receptor alpha (ER-alpha) signaling pathway in the presence of an antagonist (AID 1259383; calls by dose curve; also: top concentration of the series differs between compounds; nearly all actives have a fitted effect of over 15% in size)
Procedure, shortened: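 Agonist-mode confirmation in the presence of the ER antagonist ICI-182,780 at 10.0nM final. Breast-derived VM7Luc4E2 reporter cells were exposed to compounds for 22hr, and ERE-driven luciferase was quantified by luminescence.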

[17] = qHTS assay to identify small molecule agonists or antagonists of the thyroid stimulating hormone receptor (TSHR) signaling pathway - wild type cell line counter screen (AID 1259384; calls by dose curve)
Procedure, shortened: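 Wild-type HEK293 cells were plated 18 h at 37 C/5% CO2, pin-dosed with compound plus Ro20-1724 medium, held 30 min at room temperature, then given cAMP-d2 and anti-cAMP-cryptate; fluorescence was read after 1 h. Fifteen concentrations, triplicate.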

[18] = qHTS assay to identify small molecule phospholipidosis (PLD) inducers (AID 1259344; active = well fitted curve in the direction sought with a large enough effect; an effect the other way counts as inactive or inconclusive)
Procedure, shortened: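 Cells (HepG2, 900 per well) attach for 4 h, receive LipidTOX Red and compound together, incubate 24 h at 37 C, are fixed 30 min with paraformaldehyde/Hoechst, then imaged at one site per well.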

Measured: Potency

C=CC1(C)OC(=O)N(c2cc(Cl)cc(Cl)c2)C1=O (centres undefined)
active: [14] 27.1 µM and 21.7 µM
21.6 µM (active) and inactive: [10]
54.2 µM (active) and inactive: [8] | [15]
not listed: [18]
inactive: all other assays above

c1ccc2c(c1)CCNC2
not listed: [4] | [10] | [16] | [18]
inactive: all other assays above

C=CC(=O)OCCN(C)C
not listed: [4] | [16] | [17] | [18]
inactive: all other assays above

CCCCOC(C)=O
not listed: [4] | [11] | [12] | [18]
inactive: all other assays above

CN=CNc1ccc(C)cc1C
not listed: [4] | [18]
inactive: all other assays above

CCCCCCCC(=O)Cl
not listed: [4] | [11] | [12] | [18]
inactive: all other assays above

C=CCc1cc(OC)c2c(c1)OCO2
not listed: [4] | [16] | [18]
inactive: all other assays above

Cl/C=C/CCl
not listed: [4] | [10] | [16] | [18]
inactive: all other assays above

CCc1cc(OC)c(C[C@H](C)N)cc1OC
active: [14] 71.5 µM
not listed: [4] | [7] | [10] | [13] | [15] | [16] | [17]
inactive: all other assays above

CCCCCCC1CCOC1=O (centres undefined)
not listed: [4] | [10] | [16] | [17] | [18]
inactive: all other assays above

CC(C)C(C)(N)C#N (centres undefined)
not listed: [4] | [11] | [12] | [16] | [17] | [18]
inactive: all other assays above

COc1ccccc1OC
not listed: [4] | [18]
inactive: all other assays above

CCOC(=O)N(C)N=O
not listed: [4] | [10] | [16] | [18]
inactive: all other assays above

O=[N+]([O-])CCO
not listed: [4] | [10] | [11] | [12] | [17] | [18]
inactive: all other assays above

Cc1cc(OC(=O)N(C)C)nn1C(=O)N(C)C
not listed: [4] | [18]
inactive: all other assays above

O=C(O)C(Cl)Br (centres undefined)
not listed: [4] | [10] | [14] | [16] | [18]
inactive: all other assays above

C#CC(C)(C)O
not listed: [4] | [16] | [17] | [18]
inactive: all other assays above

CN(C)C1CCCCC1
not listed: [4] | [10] | [11] | [12] | [17] | [18]
inactive: all other assays above

CON(C)C(=O)Nc1ccc(Br)cc1
active: [5] 24.3 µM
not listed: [4] | [11] | [12] | [16] | [17] | [18]
inactive: all other assays above

CCC(=O)c1ccc(Cl)cc1
not listed: [4] | [16] | [18]
inactive: all other assays above

CC(C)[C@]12CC(=O)[C@H](C)[C@H]1C2
not listed: [4] | [16] | [18]
inactive: all other assays above

Cc1ccc2cc(C)ccc2c1
not listed: [4] | [16] | [17] | [18]
inactive: all other assays above

Cc1cccc2sc3nncn3c12
not listed: [4] | [11] | [12] | [18]
inactive: all other assays above

CC(C)c1ccc(O)cc1
not listed: [4] | [16] | [18]
inactive: all other assays above

CCCCCCCCSC(=O)Oc1cc(Cl)nnc1-c1ccccc1
not listed: [4] | [11] | [12] | [17] | [18]
inactive: all other assays above
